We go through 40 molecules from the supplement of paper PMC11732987, “Enantioselective OTUD7B fragment discovery through chemoproteomics screening and high-throughput optimisation” (Communications Chemistry, 2025).

Unmarked numbers belong to inactive results.

Sequence of COPS5 (Q92905 whole entry, looked up, the tested form may be a part): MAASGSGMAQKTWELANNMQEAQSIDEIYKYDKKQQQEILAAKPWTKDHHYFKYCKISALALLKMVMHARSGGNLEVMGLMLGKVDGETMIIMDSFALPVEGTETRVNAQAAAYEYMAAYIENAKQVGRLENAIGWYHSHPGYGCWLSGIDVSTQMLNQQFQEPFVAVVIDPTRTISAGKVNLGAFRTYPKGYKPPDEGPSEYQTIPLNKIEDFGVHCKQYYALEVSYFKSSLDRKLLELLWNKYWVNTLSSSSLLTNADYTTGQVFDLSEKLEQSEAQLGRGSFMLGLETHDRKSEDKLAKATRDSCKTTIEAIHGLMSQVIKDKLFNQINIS

This assay addresses COPS5 (UniProt Q92905). Kind of assay: log2 ratio of Biotin-Ahx-Ub-VS probe labelling (fragment/DMSO); higher = less target engagement (more negative = stronger competition), active = hit call of the paper (q ≤ 0.05, log2 ratio ≤ -1). Particulars: compound concentration: 200 uM; treatment time: 3 h. Here is the method:
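Competitive ABPP in HEK293T cell lysate. Lysates were treated with each chloroacetamide fragment at 200 µM for 3 h, then with Biotin-Ahx-Ub-VS (0.5 µM, 1 h), NeutrAvidin-enriched and analysed by diaPASEF LC-MS/MS. Protein LFQ was median-normalised; average log2 ratio is fragment/DMSO from an unpaired t-test (n=3 treated, n=44 DMSO). Hits: q ≤ 0.05, log2 ratio ≤ -1, unique peptides ≥ 2.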
Take `O=C(CCl)N[C@H]1CC[C@@H](CO)CC1`: the “log2 ratio of Biotin-Ahx-Ub-VS probe labelling” value (shortened to “log2 ratio”) was 0.0798.

Regarding `Cl.O=C(CCl)NCCN1CCc2ccccc21`, the “log2 ratio” value was 0.365. `CC(O)CC1CCN(C(=O)CCl)CC1` (stereo not given): the “log2 ratio” value is -0.25. The value for `O=C(CCl)NCCc1cccc2ccccc12` was -0.0396; that for `Cc1ccc(N(C(=O)CCl)C2C=CS(=O)(=O)C2)cc1` (stereo not given) was -0.235. With `N#Cc1ccc(CNC(=O)CCl)cc1`, the “log2 ratio” value is 0.228. The value for `O=C(CCl)NC1CCC(C(F)(F)F)CC1` (stereo not given) was -0.114.

Turning to `NC(=O)C1CCCCN1C(=O)CCl` (stereo not given), the “log2 ratio” value was 0.234. For `O=C(CN1CCN(C(=O)CCl)CC1)Nc1cccc(F)c1` the value was 0.273; for `O=C(CCl)N1CCOC2(CCC2)CC1`, -0.0213; for `O=C(CCl)NC1CCC2(CC1)OCCO2`, 0.176. With `N#Cc1ccc(Cl)cc1NC(=O)CCl`, the “log2 ratio” value is 0.289.

For `O=C(CCl)Nc1ccc(F)cc1F`, the “log2 ratio” value is -0.115.

Take `O=C(CCl)N[C@H]1CCS(=O)(=O)c2ccccc21`: the “log2 ratio” value is -0.0992. `Cc1ccccc1OCC(=O)N1CCN(C(=O)CCl)CC1`: the “log2 ratio” value was 0.104.

Take `O=C(O)C1Cc2ccccc2CN1C(=O)CCl` (stereo not given): the “log2 ratio” value was 0.15. For `CCCn1nccc1NC(=O)CCl` the value was -0.308; for `Cc1ccc2nnc(CNC(=O)CCl)n2c1`, -0.118.

On to `NS(=O)(=O)c1ccc(Cl)c(NC(=O)CCl)c1`, for which the “log2 ratio” value is 0.226. For the molecule `O=C(CCl)N1CCC(OCc2ccccc2F)CC1`, the “log2 ratio” value is -0.148. In the case of `Cl.O=C(CCl)NCc1cc2c(nc1O)CCCC2`, the “log2 ratio” value is -0.023.

Consider `Cc1nc(CN2CCN(C(=O)CCl)CC2)cs1`, for which the “log2 ratio” value is -0.305. Consider `Cc1cc(C2CCCN2C(=O)CCl)nn1C.Cl` (stereo not given), for which the “log2 ratio” value was 0.0127. For `O=C(CCl)Nc1cc(Cl)ccc1C(=O)O` the value was 0.0271; for `Cc1cccc(NC(=O)[C@@H]2CCCN2C(=O)CCl)n1`, -0.0478; for `O=C(CCl)NCCC1COCCO1` (stereo not given), -0.0816. As to `O=C(CCl)N1CCc2sccc2C1`, the “log2 ratio” value was -0.455. Take `CC1CN(c2ccc(NC(=O)CCl)cc2)CC(C)O1` (stereo not given): the “log2 ratio” value was 0.159. `O=C(CCl)Nc1ccc(F)cc1Cl`: the “log2 ratio” value is -0.284. For `Cl.O=C(CCl)NCc1ccnc(Oc2ccccc2F)c1` the value was 0.031; for `O=C(CCl)NCC1(c2ccccc2)CC1`, 0.0827; for `Cl.Cn1nc2c(c1CNC(=O)CCl)CCCC2`, -0.111. Turning to `Cc1ccn2cc(CNC(=O)CCl)nc2c1.Cl`, the “log2 ratio” value is 0.326. The value for `Cc1ccc(CNC(=O)CCl)nc1C.Cl` was 0.0421; that for `Cl.O=C(CCl)N1CCN(Cc2ccccc2)CC1` was -0.0604; that for `CC(NC(=O)CCl)c1cccc2ccccc12` (stereo not given) was 0.127. Turning to `O=C(CCl)NCc1noc(C2CC2)n1`, the “log2 ratio” value was 0.133. Consider `Cc1c(NC(=O)CCl)c(=O)n(-c2ccccc2)n1C`, for which the “log2 ratio” value is -0.0844. In the case of `O=C(CCl)N1CCOCC1C1CC1` (stereo not given), the “log2 ratio” value was 0.143. `Cc1nc(-c2cccc(NC(=O)CCl)c2)cs1`: the “log2 ratio” value was -0.0825.
